Test results as given in the supplement of paper PMC7858590.
± gives the standard deviation of the averaged measurements. The full ranking holds about 3,800 compounds; the median of “cell shape (eccentricity) Z-score vs DMSO control” is about 1.1, and the lowest 2% start at about -4.7. Only a selection was taken, and the lowest values are over-represented in it overall.

Test system: human monocyte-derived macrophages (M0)
Assay: cell shape (eccentricity) Z-score vs DMSO control; higher = more elongated, M2-like morphology
Details: 20 µM; 24 h; macrophage state: M0 (M-CSF)
Procedure: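 Primary human monocyte-derived macrophages (M-CSF differentiated, pooled from 4 donors, 5000 cells/well in 384-well plates) were treated with each compound at 20 uM for 24 h, then fixed and stained with phalloidin/DAPI and imaged on an Opera Phenix (6 fields, about 1000 cells/well). Cell eccentricity was measured with CellProfiler, and a Z-score (t-test) was computed against 4 DMSO control wells in the same row. Negative values mean round (M1-like) cells and positive values mean elongated (M2-like) cells; the paper's hit cutoffs are Z <= -4 (M1) and Z >= 6 (M2). Scale: negative = round, M1-like.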

| Structure (SMILES) | cell shape (Z-score) |
| --- | --- |
| CC(C)[C@@H]1CC[C@@]2(C)CCC[C@@](C)(O)[C@@H]2[C@H]1OC(=O)/C=C/c1ccccc1 | 2.15 |
| COC(=O)C1=CO[C@@H](O[C@@H]2O[C@H](CO)[C@@H](O)[C@H](O)[C@H]2O)[C@H]2[C@@H]1C=CC21C=C([C@H](C)O)C(=O)O1 (stereo not given in full) | 2.96 |
| CCCC(=O)Nc1ccc(OCC(O)CNC(C)C)c(C(C)=O)c1 (stereo not given) | 1.65 |
| CO[C@@]12[C@@H]3NC3CN1C1=C(C(=O)C(N)=C(C)C1=O)[C@@H]2COC(N)=O (stereo not given in full) | -5.51 |
| C[C@H]1CN([C@@H](C)CO)S(=O)(=O)c2ccc(C#Cc3ccccc3F)cc2O[C@H]1CN(C)C(=O)Cc1ccncc1 | 2.68 |
| Cc1c(-c2ccnc(Nc3ccc(N4CCNCC4)cc3)n2)sc(=O)n1C | 9.91 |
| C/C(=C\CC[C@@H](C)[C@H]1CC[C@@]2(C)C3CC[C@H]4C(C)(C)[C@@H](OC5OC(CO)C(OC6OC(CO)C(O)C(O)C6O)C(O)C5O)CC[C@@]45C[C@@]35CC(O)[C@]12C)C(=O)O (stereo not given in full) | 0.155 |
| O=C(Nc1ccc([N+](=O)[O-])cc1Cl)c1cc(Cl)ccc1O | -4.1 ± 4.2 |
| COc1c(OC)c(O)c2c(=O)c(O)c(-c3ccccc3)oc2c1OC | 4.23 |
| CC(C)C12CC1C(C)(O[C@@H]1O[C@H](CO)[C@@H](O)[C@H](O)[C@H]1O)CC2=O (stereo not given in full) | 1.52 |
| COC1=CC(=O)O[C@@H](/C=C/c2ccccc2)[C@@H]1O | -1.25 |
| O=C1NN(C(=O)Nc2ccc(Br)cc2)[C@@H](c2ccccc2)[C@@H]1c1ccccc1 | 1.43 |
| N#Cc1nc2c(nc1C#N)-c1ccc(Cl)cc1C2=O | 2.23 |
| C[C@@H](Oc1cc(-n2cnc3ccc(CN4CCN(C)CC4)cc32)sc1C(N)=O)c1ccccc1C(F)(F)F | 3.02 |
| Cc1cccc(-c2[nH]c(C(C)(C)C)nc2-c2ccc3nccnc3c2)n1 | 4.84 |
| COc1cc(C(=O)N2CCC(N3CCN(C)CC3)CC2)ccc1Nc1ncc2c(n1)N(C)c1ccccc1C(=O)N2C | 8.88 |
| C=C1C(=O)OC2CC3(C)CCC=C(CO)C3CC12 (stereo not given) | -3.71 |
| NC(COCc1ccccc1)C(=O)O (stereo not given) | 1.15 |
| CC1OC(OC2C(O[C@H]3OC[C@](O)(CO)[C@H]3O)COC(O[C@@H]3[C@@H](O)[C@@H](O)[C@H](OC4C(OC(=O)[C@]56CCC(C)(C)CC5C5=CCC7[C@@]8(C)C[C@H](O)[C@H](OC9OC(CO)C(O)C(O)C9O)[C@@](C)(CO)C8[C@H](O)C[C@@]7(C)[C@]5(C)CC6)OCC(O)C4O)O[C@H]3C)C2O)C(O)C(O)C1O (stereo not given in full) | -5.84 |
| CC1CC(=O)C2C(O)(C1)CC(O)C13OC21C(=O)c1cccc(O)c1C3O (stereo not given) | 3.39 ± 2.6 |
| CC(=O)O[C@H]1[C@H](Oc2ccccc2COC(=O)C2(O)C=CCCC2=O)O[C@H](CO)[C@@H](O)[C@@H]1O (stereo not given in full) | 1.32 |
| CC(=O)O[C@H]1C(=O)[C@@]2(C)[C@H]([C@H](OC(=O)c3ccccc3)[C@]3(O)C[C@H](OC(=O)[C@H](O)[C@@H](NC(=O)c4ccccc4)c4ccccc4)C(C)=C1C3(C)C)[C@]1(OC(C)=O)CO[C@@H]1C[C@@H]2O | -5.5 |
| O=C(O)c1ccc(NCc2nc3cc4ccccc4cc3[nH]2)cc1 | 1.43 |
| CON=C(C(=O)NC1C(=O)N2C(C(=O)O)=C(CSc3nc(=O)c(=O)[nH]n3C)CSC12)c1csc(N)n1 (stereo not given) | -0.265 |
| COCCCOc1ccnc(CS(=O)c2nc3ccccc3[nH]2)c1C (stereo not given) | -6.29 |

| Structure (SMILES) | cell shape (Z-score) |
| --- | --- |
| COCc1c(C(C)C)nc(C(C)C)c(/C=C/[C@@H](O)C[C@@H](O)CC(=O)O)c1-c1ccc(F)cc1 | 10.1 ± 0.39 |
| Cc1ccc2ccc3ccc(C)nc3c2n1 | 3.48 |
| Nc1cc(-c2ccncc2)c[nH]c1=O | 0.0533 |
| Cc1cc(Nc2nc(N[C@@H](C)c3ncc(F)cn3)ncc2Cl)n[nH]1 | 7.45 |
| O=C(O)CCCc1ccccc1 | 0.59 |
| O=C(Nc1ccccc1)c1cc([N+](=O)[O-])ccc1Cl | -1.03 |
| CCOc1cc(/C=C(/C#N)C(N)=O)cc(CSc2ccccc2)c1O | 2.62 |
| CO[C@@H]1CC(OC2CCC3(C)C(CCC45CCC(C6=CC(=O)OC6)C(C)(CCC43)C5=O)C2)O[C@H](C)[C@@H]1O[C@@H]1O[C@H](CO[C@@H]2O[C@H](CO)[C@@H](O)[C@H](O)[C@H]2O)[C@@H](O)[C@H](O)[C@H]1O (stereo not given in full) | 1.71 |
| COc1c(-c2coc3cc4c(cc3c2=O)CC(O)C(C)(C)O4)ccc2c1C=CC(C)(C)O2 (stereo not given) | -0.764 |
| COc1cc2c(c(O)c1OC)C(=O)CC(c1ccc(O)cc1)O2 (stereo not given) | 0.892 |
| COCCCCC(=NOCCN)c1ccc(C(F)(F)F)cc1 | -14.7 |
| Nc1ccccc1NC(=O)c1ccc(CNC(=O)OCc2cccnc2)cc1 | -10.6 ± 0.74 |
| C/C=C/C=C/C(=O)c1cc(C)c(O)c(C)c1O | 1.03 |
| CCN1C(=CC=Cc2ccc3ccccc3[n+]2CC)C=Cc2ccccc21 | -7.46 |
| O=C1C[C@@H](c2ccc(O)c(O)c2)Oc2cc(O[C@@H]3O[C@H](CO)[C@@H](O)[C@H](O)[C@H]3O)cc(O)c21 | 0.661 ± 1.8 |
| CC(CN(C)C)CN1c2ccccc2Sc2ccccc21 (stereo not given) | -1.29 |
| C[C@@H]1O[C@@H](O[C@@H]2[C@@H](O)[C@H](OC(=O)[C@]34CCC(C)(C)CC3C3=CCC5[C@@]6(C)CC[C@H](OC7OC(CO)C(OC8OCC(O)C(O)C8O)C(O)C7O)C(C)(C)C6CC[C@@]5(C)[C@]3(C)CC4O)O[C@H]2CO)[C@H](O)[C@H](O)[C@H]1O[C@H]1OC[C@](O)(CO)[C@H]1O (stereo not given in full) | -11.6 |
| CC(Cc1ccc(O)c(O)c1)(NN)C(=O)O (stereo not given) | -0.173 |
| C=C1C(=O)O[C@@H]2C[C@H](C)C3C[C@H](O)[C@H](O)[C@@]3(C)C[C@H]12 (stereo not given in full) | -2.78 ± 0.67 |
| CCCCCCCCC(=O)NCc1cc(OC)c(O)cc1I | 0.93 |
| Cc1cc2nc3c(=O)[nH]c(=O)nc-3n(C)c2cc1C=O | -7.12 |
| CC1(C)CC[C@@]2(C(=O)O[C@@H]3O[C@H](CO)[C@@H](O)[C@H](O)[C@H]3O)C(C1)C1=CCC3[C@@]4(C)CC[C@@H](O[C@@H]5O[C@H](C(=O)O)[C@@H](O[C@@H]6OC[C@@H](O)[C@H](O)[C@H]6O)[C@H](O)[C@H]5O)C(C)(C)C4CC[C@@]3(C)[C@]1(C)C[C@H]2O (stereo not given in full) | 1.81 |
| NC(=O)c1ccc(-c2nc(-c3ccc4c(c3)OCCO4)c(-c3ccccn3)[nH]2)cc1 | 4.12 |
| CC1OC(O[C@H]2[C@@H](O)C[C@@]3(C)C([C@H](O)C[C@]4(C)C3CC=C3[C@@H]5CC(C)(C)CC[C@]5(C(=O)OC5OC(C)C(OC6OCC(OC7OCC(O)C(OC8OCC(O)C(O)C8O)C7O)C(O)C6O)C(O)C5O)CC[C@]34C)[C@]2(C)CO)C(O)C(OC2OC(CO)C(O)C(O)C2O)C1O (stereo not given in full) | 0.543 |
| CN1C(C(=O)Nc2ccccn2)C(=O)c2ccccc2S1(=O)=O (stereo not given) | 1.33 |

| Structure (SMILES) | cell shape (Z-score) |
| --- | --- |
| COc1cc2oc(-c3ccccc3)cc(=O)c2c(O)c1OC | 3.73 |
| C[C@@H]1CN([C@H](C)CO)S(=O)(=O)c2ccc(C#Cc3ccncc3)cc2O[C@H]1CN(C)C(=O)Nc1ccc2c(c1)OCO2 | 3.81 |
| CNCC[C@@H](Oc1ccccc1C)c1ccccc1 | 0.617 |
| O=C(CCCN1CCC(O)(c2ccc(Cl)cc2)CC1)c1ccc(F)cc1 | -2.24 |
| CC(=O)Oc1cc2c(c(C)c1OC(C)=O)CC=C1[C@@]2(C)CC[C@@]2(C)C3C[C@](C)(C(=O)O)CC[C@]3(C)CC[C@]12C (stereo not given in full) | -13.8 |
| O=C(O)Cc1nn(Cc2ccc(Br)cc2F)c(=O)c2ccccc12 | -4.79 |
| COc1ccc(/C=C/C(=O)c2ccc(O)cc2O)cc1 | -5.34 |
| CC1(C)C(=O)C=C[C@@]2(C)C1C=C[C@]1(C)C2CC[C@@]2(C)[C@H](c3ccoc3)OC(=O)[C@H]3O[C@]321 (stereo not given in full) | 7.92 |
| Cc1cc(O)c(C=O)c2c1C(=O)Oc1c(C)c(O)c3c(c1O2)C(O)OC3=O (stereo not given) | 1.11 |
| CCCOc1ccc2[nH]c(NC(=O)OC)nc2c1 | -1.59 |
| CC1(C)CC[C@]2(C(=O)O[C@@H]3O[C@H](CO)[C@@H](O)[C@H](O)[C@H]3O)CC[C@]3(C)C(=CCC4[C@@]5(C)C[C@H](O)[C@H](O[C@@H]6O[C@H](C(=O)O)[C@@H](O)[C@H](O)[C@H]6O)[C@@](C)(CO)C5CC[C@]43C)C2C1 (stereo not given in full) | 0.273 |
| CC1=C(CO)C(=O)OC([C@@H](C)[C@H]2CCC3C4CC=C5C[C@@H](O[C@@H]6O[C@H](CO)[C@@H](O)[C@H](O)[C@H]6O)C[C@H](O)[C@]5(C)C4CC[C@@]32C)C1 (stereo not given in full) | 1.5 |
| COc1cc(O[C@@H]2O[C@H](CO[C@H]3OC[C@](O)(CO)[C@H]3O)[C@@H](O)[C@H](O)[C@H]2O)cc(OC)c1OC | 1.07 |
| C=C1C(=O)O[C@@H]2[C@H]3O[C@]3(C)CC/C=C(/C)CC[C@@H]12 | -9.25 |
| COc1ccc(-c2oc3c(CC=C(C)C)c(O[C@@H]4O[C@H](CO)[C@@H](O)[C@H](O)[C@H]4O)cc(O)c3c(=O)c2O[C@@H]2O[C@@H](C)[C@H](O)[C@@H](O)[C@H]2O)cc1 | -2.65 |
| CC(=O)C(C#N)C(=O)Nc1cc(Br)ccc1Br (stereo not given) | -5.16 |
| CC1(C)CC[C@]2(C(=O)O[C@@H]3O[C@H](CO)[C@@H](O)[C@H](O)[C@H]3O)CC[C@]3(C)C(=CCC4[C@@]5(C)C[C@@H](O)[C@H](O)[C@@](C)(CO)C5[C@H](O)C[C@]43C)C2C1 (stereo not given in full) | 4.82 ± 3.7 |
| C[C@@H](NC(=O)/C(C#N)=C\c1ccc(O)c(O)c1)c1ccccc1 | 0.038 |
| CCC(C)C(=O)O[C@H]1C[C@H](O)C=C2C=C[C@H](C)[C@H](CC[C@@H](O)C[C@@H](O)CC(=O)O)C21 (stereo not given in full) | -0.754 |
| COc1ccc(C(=O)/C=C/c2ccccc2)cc1 | 3.14 |
| O=C1c2ccc(Nc3ccc(F)cc3F)cc2CCc2ccc(OC[C@H](O)CO)cc21 | -6.5 |
| N#CC(=C(N)Sc1ccc(N)cc1)c1ccccc1C(F)(F)F | 4.79 |
| O=C(O)c1cc2cc(OCc3ccccc3)ccc2[nH]1 | 1.63 |
| COc1cc(/C=C/C(=O)O[C@H]2CC[C@]34CC35CC[C@]3(C)[C@@H](C(C)CCC=C(C)C)CC[C@@]3(C)C5CCC4C2(C)C)ccc1O (stereo not given in full) | -1.25 |
| O=C(O)Cn1c(C(=O)Nc2nc(-c3ccccc3Cl)cs2)cc2ccccc21 | 2.41 |
